Measured values published in PubChem BioAssay AID652054 (National Center for Advancing Translational Sciences (NCATS), 2013).
Out of some 360,000 compounds screened, about 9,100 (2.5%) were called active. Inconclusive results (about 4%) are left out. Rule as the data show it: active = max response below about -50%; inconclusive = no clear call, values can overlap the other calls; inactive = above that. Shown is part of a subset that was picked to be rich in actives.
% is scaled to controls: 0 for no effect and ±100 for the full control effect.

The molecules below were run against D(3) dopamine receptor (Homo sapiens) (UniProt P35462) (assay: qHTS of D3 Dopamine Receptor Antagonist: qHTS). Conditions: D3R cells, DiscoveRx beta-arrestin luminescence, antagonist mode; active compounds read low.
Sequence of D(3) dopamine receptor (Homo sapiens) (P35462 whole entry, looked up): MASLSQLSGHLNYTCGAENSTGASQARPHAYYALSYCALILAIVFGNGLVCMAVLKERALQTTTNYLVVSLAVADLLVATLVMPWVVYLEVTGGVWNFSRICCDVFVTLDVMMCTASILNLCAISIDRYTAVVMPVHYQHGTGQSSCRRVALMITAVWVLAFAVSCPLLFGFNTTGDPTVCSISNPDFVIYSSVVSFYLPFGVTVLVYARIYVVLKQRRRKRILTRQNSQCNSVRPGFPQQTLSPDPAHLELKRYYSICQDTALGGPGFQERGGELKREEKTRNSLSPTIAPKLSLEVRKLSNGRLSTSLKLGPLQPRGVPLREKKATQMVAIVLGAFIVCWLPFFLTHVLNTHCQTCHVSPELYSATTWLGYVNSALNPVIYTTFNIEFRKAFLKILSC
In short: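 Cells plated overnight at 1500 cells/well, then exposed to library compounds with dopamine controls for 90 minutes at 37 degrees C. DiscoveRx reagent added for 30–60 minutes at room temperature; luminescence read, quantitative HTS format.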
For `O=C(O)c1cccc(NC(=O)c2cc(-c3cccc(Cl)c3)nc3ccccc23)c1`, the max response, negative = inhibition was 14.5% (inactive). In the case of `CCOC(=O)N1CCN(C(=O)C[C@@H]2C[C@@]3(C(=O)OC)CC(C)(C)CC=C3N(Cc3ccco3)C2=O)CC1`, the max response, negative = inhibition was -6.32% (inactive). For `CCc1nc2c(OCc3ccc(F)c(F)c3)cccn2c1N(C)C(=O)c1ccco1`, the max response, negative = inhibition was 15.7% (inactive). In the case of `CC(C)c1ccc(CC(=O)N2CCC2(C)C(=O)NS(=O)(=O)c2ccc(C(C)(C)C)cc2)cc1` (configuration not stated), the max response, negative = inhibition was 22.2% (inactive). For `CC(=O)Nc1cc(-c2ccccc2F)cn2c(-c3cccc(C(F)(F)F)c3)cnc12`, the max response, negative = inhibition was -2.07% (inactive). With `COC(=O)c1cc(S(=O)(=O)NC2CCN(Cc3ccccc3)CC2)cn1C` the max response, negative = inhibition was 11.7% (inactive). In the case of `Cc1cccc(CN2CCN(C3CN(Cc4cn(Cc5cc(C)cc(C)c5)nn4)S(=O)(=O)C3)CC2)c1` (configuration not stated), the max response, negative = inhibition was 0.506% (inactive). For `CCC(=O)Nc1sc(C(=O)Nc2ccccc2)c(C)c1C(=O)OC`, the max response, negative = inhibition was 31.4% (inactive). For `COc1cccc(CNc2nc(NCc3ccccc3OC)nc3ccsc23)c1`, the max response, negative = inhibition was 31.6% (inactive). `CC(=O)C[C@@H]1OC[C@H](CO)N1S(=O)(=O)c1ccc(C)cc1` was tested, and the max response, negative = inhibition was 6.66% (inactive). With `Cn1cccc1/C=C1\SC(=S)N(NC(=O)c2ccc(Cl)cc2)C1=O` the max response, negative = inhibition was -70.7% (active). In the case of `CCN1C(=O)[C@@H]2[C@@H]3CN(S(=O)(=O)c4ccccc4C)[C@@H](c4ccc(Cl)cc4)[C@@H]3C(=O)C[C@@H]2C1=O`, the max response, negative = inhibition was -17.8% (inactive). In the case of `CN(C)CCNC(=O)c1ccc(-c2cn3c(-c4ccc(Oc5ccccc5)cc4)cnc3cn2)cc1`, the max response, negative = inhibition was -27.6% (inactive). With `CCn1c(SCC(=O)N2CCCC2=O)nc2ccccc21` the max response, negative = inhibition was 7.76% (inactive). For `CCOc1cc(/C=N/NC(=O)c2c(C)nc3ccc(Cl)cn23)ccc1O`, the max response, negative = inhibition was -5.49% (inactive). For `COc1ccc(-n2nnc3c(=O)n(CC(=O)OCc4ccccc4)cnc32)cc1`, the max response, negative = inhibition was 7.78% (inactive). In the case of `Cc1cccc(N(C)C(=O)c2cc3c(=O)[nH]c4ccc(C)cc4c3s2)c1`, the max response, negative = inhibition was -15.8% (inactive). `CCCC(=O)C1CCN(Cc2ccccc2)CC1` was tested, and the max response, negative = inhibition was -29.3% (inactive). For `CCCc1ccc(S(=O)(=O)N2CCN(C(=O)c3cc(C)on3)CC2)cc1`, the max response, negative = inhibition was 15.8% (inactive). For `O=S1(=O)CC(N2CCSCC2)CN1Cc1cn(Cc2cccc(Cl)c2)nn1` (configuration not stated), the max response, negative = inhibition was 26.4% (inactive). For `CCc1ccccc1NC(=O)CSc1nnc([C@@H](NC(=O)OC(C)(C)C)C(C)CC)o1` (some centres not stated), the max response, negative = inhibition was -1.74% (inactive). For `CC1(C(=O)NS(=O)(=O)c2ccccc2)CCN1C(=O)C1CCCCC1` (configuration not stated), the max response, negative = inhibition was -29.5% (inactive). With `CC(C)C(c1nnnn1Cc1ccccc1)N1CCC(C(N)=O)CC1` (configuration not stated) the max response, negative = inhibition was 14.4% (inactive). With `CCCc1c(C)nc2scc(-c3ccc(Cl)cc3)n2c1=O` the max response, negative = inhibition was 3.72% (inactive). For `COc1ccc(CCNC(=O)CN(c2ccccc2)S(=O)(=O)c2ccccc2)cc1`, the max response, negative = inhibition was -3.43% (inactive). In the case of `CCOc1ccc2[nH]c(=S)sc2c1`, the max response, negative = inhibition was -53% (active). `COc1ccccc1-c1cc(NC(C)=O)c2ncc(-c3ccc(F)cc3)n2c1` was tested, and the max response, negative = inhibition was 0% (inactive). In the case of `COc1ccccc1OCCCCCCN1CCN(C)CC1`, the max response, negative = inhibition was 0.923% (inactive). In the case of `S=c1[nH]nc(-c2ccncc2)n1/N=C/c1ccccc1Cl`, the max response, negative = inhibition was 38% (inactive). With `COc1ccc(CN2CCN(C(=O)c3cc(C4CC4)nn3-c3ccccc3)CC2)cc1F` the max response, negative = inhibition was -50% (active). With `Cc1sc2ncnc(SCC(=O)NC3CCS(=O)(=O)C3)c2c1C` (configuration not stated) the max response, negative = inhibition was -20.5% (inactive). For `Cc1c(Cl)cccc1NC(=O)NCCCN1CCCC1=O`, the max response, negative = inhibition was -2.4% (inactive). With `CC(C)(C)C1CCC(=O)N2CCC[C@]2(c2ccccc2)C1` (some centres not stated) the max response, negative = inhibition was 0% (inactive). In the case of `O=C(Nc1nnc([C@H]2C[C@H](O)[C@@H](CO)O2)s1)c1cccc(Cl)c1`, the max response, negative = inhibition was -110% (active). In the case of `Cc1ccccc1OS(=O)(=O)c1cccc([N+](=O)[O-])c1`, the max response, negative = inhibition was -14.2% (inactive). With `Cc1cc(=O)oc2cc(NC(=O)C(C)Oc3ccccc3)ccc12` (configuration not stated) the max response, negative = inhibition was 18.8% (inactive). With `CN1CCN(CCC(=O)N/N=C/C=C2\N(C)c3ccccc3C2(C)C)CC1` the max response, negative = inhibition was -23.3% (inactive). `Cc1ccc(S(=O)(=O)Nc2nc(C)cc(-n3nc(C)cc3C)n2)cc1` was tested, and the max response, negative = inhibition was -12.2% (inactive). For `CCOC(=O)[C@]12CCCC=C1N(CCC1=CCCCC1)C(=O)[C@H](CC(=O)N1CCSCC1)C2`, the max response, negative = inhibition was 21.2% (inactive). `NCCCCC(C(=O)O)N(C(=O)OCc1ccccc1)C(=O)OCc1ccccc1` (configuration not stated) was tested, and the max response, negative = inhibition was -55.1% (active). For `CN(c1ccc(C(=O)NCc2ccccn2)cc1)S(C)(=O)=O`, the max response, negative = inhibition was -116% (active). In the case of `CCOc1ccccc1C(=O)NC1CC2CCCC(C1)N2Cc1ccccc1` (configuration not stated), the max response, negative = inhibition was -77.3% (active). For `CCCc1c(-c2ccccc2F)ncn1Cc1ccccc1OC`, the max response, negative = inhibition was 2.92% (inactive). For `CCc1nnc(NC(=O)c2ccco2)s1`, the max response, negative = inhibition was -7.74% (inactive). `OC(c1ccc(Cl)cc1)c1ncc(-c2ccc(Cl)cc2)[nH]1` (configuration not stated) was tested, and the max response, negative = inhibition was 21.5% (inactive). With `CC(C)C[C@H]1CN([C@@H](Cc2ccccc2)CN2CCC[C@@H]2CN2C(=O)C(=O)NC[C@@H]2Cc2ccc(O)cc2)C(=O)C(=O)N1CCc1ccccc1` the max response, negative = inhibition was 7.71% (inactive). `CN(Cc1ccccc1)C(=O)c1cccc(C(=O)N(C)Cc2ccccc2)c1` was tested, and the max response, negative = inhibition was -13% (inactive). With `CCC(C)CN1C(=O)CN(S(C)(=O)=O)CC1(C)C(=O)Nc1ccc2c(c1)OCCO2` (configuration not stated) the max response, negative = inhibition was 15.4% (inactive). `CC(=O)Oc1ccc(Cn2c(C)c(C(=O)NCc3ccc(C#N)cc3)sc2=O)cc1` was tested, and the max response, negative = inhibition was -1.7% (inactive). With `CCCCCOc1ccc(/C=C/C(=O)NCCc2nc3ccccc3[nH]2)cc1OC` the max response, negative = inhibition was 53.6% (inactive). With `O=C1c2cccc3cc(Br)cc(c23)C(=O)N1Nc1ccccc1` the max response, negative = inhibition was -62.9% (active). `O=C(CN1CCc2cc3c(cc2C1)OCCCO3)Nc1ccccc1` was tested, and the max response, negative = inhibition was -19.3% (inactive). `CN1OC[C@@H]2CN(C(=O)c3cccc4ccccc34)[C@H](c3ccc(N4CCCCC4)cc3)C[C@@H]21` was tested, and the max response, negative = inhibition was 0.382% (inactive). For `CCc1ccc(OCC(O)CN2CCN(CCO)CC2)cc1` (configuration not stated), the max response, negative = inhibition was 18.7% (inactive). In the case of `CCOc1ccc(-n2c(O)c(/C=N/Nc3nc(C)cc(C)n3)c3ccccc3c2=O)cc1`, the max response, negative = inhibition was -56.4% (active). In the case of `Oc1ccccc1/C=N/n1c(-c2cccs2)n[nH]c1=S`, the max response, negative = inhibition was -79.6% (active). In the case of `COc1cccc(CC2(CO)CCN(Cc3cnc(-c4cccc(C)c4)nc3)CC2)c1`, the max response, negative = inhibition was 33.5% (inactive). `C[C@@H]1CCCCO[C@H](CN(C)Cc2ccccc2)[C@@H](C)CN([C@H](C)CO)C(=O)c2cc(NS(=O)(=O)c3ccc(Cl)cc3)ccc2O1` was tested, and the max response, negative = inhibition was -0.783% (inactive). In the case of `Cc1ccsc1/C=N/n1c(=S)[nH]nc(C)c1=O`, the max response, negative = inhibition was -20.9% (inactive). With `CC(C)(C)NC(=O)C(CCc1ccccc1)n1c(=O)c(-c2ccccc2)nc2ccccc21` (configuration not stated) the max response, negative = inhibition was -66.1% (active). In the case of `COc1cccc(S(=O)(=O)NCc2ccc(C(=O)NCc3ccccn3)cc2)c1`, the max response, negative = inhibition was 8.72% (inactive). In the case of `C/C(=N\NC(=O)Cc1ccc(Cl)cc1)c1ccccn1`, the max response, negative = inhibition was -93.2% (active). For `COc1cccc(-c2cnc3c(NC(C)=O)cc(-c4cccc(NC(C)=O)c4)cn23)c1`, the max response, negative = inhibition was 43.1% (inactive). With `CCOC(=O)c1[nH]c2ccc(OC)cc2c1NC(=O)CCN1CCN(Cc2ccccc2)CC1` the max response, negative = inhibition was -54.8% (active). For `O=C(NCc1nnc(SCC(=O)N2CCC(Cc3ccccc3)CC2)o1)c1ccco1`, the max response, negative = inhibition was -56.2% (active). `Cc1cc(OCCN2CCCC2)cc(C(C)C)c1` was tested, and the max response, negative = inhibition was -86% (active). For `COc1cc2c(cc1O)C(SC)=NC(C)(C)C2`, the max response, negative = inhibition was -89.4% (active). With `CN(CC(=O)O)C(=O)c1ccccc1` the max response, negative = inhibition was -19.9% (inactive). `CC(C)(C)c1ccc(C(=O)NNC(=O)Cc2ccccc2)cc1` was tested, and the max response, negative = inhibition was -17.8% (inactive). With `CCN(CC)C(=O)C(C)N1c2cccc3cccc(c23)S1(=O)=O` (configuration not stated) the max response, negative = inhibition was -22.2% (inactive). With `COc1ccc(S(=O)(=O)NC(=O)C2(C)CCN2C(=O)COc2ccc(Cl)cc2)cc1` (configuration not stated) the max response, negative = inhibition was -5.73% (inactive). `CCCCN(C=O)c1c(CC)nc2c(OCc3ccccc3C(=O)OC)cccn12` was tested, and the max response, negative = inhibition was -3.94% (inactive). In the case of `O=C(OCc1cn([C@H]2C[C@H](c3ccccc3)N(C(=O)c3cccs3)C[C@@H]2O)nn1)c1ccccc1`, the max response, negative = inhibition was -25.2% (inactive). `C[C@@H]1CN([C@@H](C)CO)C(=O)c2cc(Br)cnc2O[C@H]1CN(C)Cc1ccc(-c2ccccc2)cc1` was tested, and the max response, negative = inhibition was 24.5% (inactive). For `C=CCn1nc(C(=O)OCC)cc1-c1sc(NC(=O)c2ccccc2)nc1C`, the max response, negative = inhibition was 26.8% (inactive). With `O=C(NCc1ccccc1Cl)c1csc([C@@H]2O[C@H](CO)[C@@H](O)[C@H]2O)n1` the max response, negative = inhibition was 0% (inactive). `CCc1ccccc1NC(=O)[C@@H]1CCC(=O)N1C1OC(=O)c2c1ccc(OC)c2OC` (some centres not stated) was tested, and the max response, negative = inhibition was -18.1% (inactive). For `COc1cc2c(cc1OC)CN(CC(=O)Nc1ccc(F)cc1)CC2`, the max response, negative = inhibition was -16.8% (inactive). In the case of `COc1ccc(NC(=O)CCCOc2ccc(C(C)=O)cc2)cc1S(=O)(=O)N1CCCCC1`, the max response, negative = inhibition was -5.42% (inactive). `COc1ccc(C(=O)NNC(=O)c2cnccn2)cc1[N+](=O)[O-]` was tested, and the max response, negative = inhibition was -63.8% (active). With `CC1Cc2[nH][nH]c(=O)c2C(C2CC2)O1` (configuration not stated) the max response, negative = inhibition was 2.81% (inactive). `CN(C)C(=O)c1cccc(-c2cnc3c(NC=O)cc(-c4ccc(F)cc4)cn23)c1` was tested, and the max response, negative = inhibition was 95.3% (inactive). For `COc1ccc(S(=O)(=O)Nc2ccc3cn[nH]c3c2)cc1[N+](=O)[O-]`, the max response, negative = inhibition was -18.8% (inactive). With `CN1CCC[C@@H]1CCO[C@](C)(c1ccccc1)c1ccc(Cl)cc1` the max response, negative = inhibition was -107% (active). In the case of `Cc1cc(-n2nc(C)cc2C)n2ncc(-c3ccccc3)c2n1`, the max response, negative = inhibition was 17.7% (inactive). In the case of `CCc1nc2c(OCc3ccc(C(=O)OC)cc3)cccn2c1N(C)C(=O)C(C)C`, the max response, negative = inhibition was -12.4% (inactive). In the case of `O=[N+]([O-])c1ccccc1S(=O)(=O)Nc1cccc2cccnc12`, the max response, negative = inhibition was -72% (active).
